Assay results published in PubChem BioAssay.
Values without a mark were called inactive. For some of these results: Measured potencies and affinities stand elsewhere. The source made the active and inactive calls. Unless noted, how the calls were made is not given here.

What was measured:
[1] = antimalarial activity against Dd2 strain (AID 2302;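 active means growth inhibition above 50% at the single 2 µM test dose, taken to imply half-maximal potency below 2 µM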;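 further: 0% = DMSO untreated growth and 100% = chloroquine plus artemisinin killed control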); settings: P. falciparum Dd2 in RBCs, LDH growth readout, 72 h; at 2 µM; hits give high values
[2] = human hepatoma cell viability loss – ATP luminescence, cytotoxicity control for P. falciparum antimalarial project, primary screen (AID 2303;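 active means inhibition above 50%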;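 further: 0% = DMSO wells and 100% = digitonin-killed cells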); settings: HepG2 viability, 24-48 h, at 10 µM, hits give high values
[3] = target: L-lactate dehydrogenase (Plasmodium falciparum (isolate CDC / Honduras)) (UniProt Q27743); experiment: PfLDH activity inhibition – cell lysate, 3D7 strain, counter-screen for P. falciparum growth inhibition project (AID 2304);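 further: 0% = vehicle and 100% = reference inhibitor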; settings: P. falciparum 3D7 crude extract, LDH APAD/NBT absorbance; at 2 µM; hits give high values
Sequence of L-lactate dehydrogenase (Plasmodium falciparum (isolate CDC / Honduras)) (Q27743 whole entry, looked up): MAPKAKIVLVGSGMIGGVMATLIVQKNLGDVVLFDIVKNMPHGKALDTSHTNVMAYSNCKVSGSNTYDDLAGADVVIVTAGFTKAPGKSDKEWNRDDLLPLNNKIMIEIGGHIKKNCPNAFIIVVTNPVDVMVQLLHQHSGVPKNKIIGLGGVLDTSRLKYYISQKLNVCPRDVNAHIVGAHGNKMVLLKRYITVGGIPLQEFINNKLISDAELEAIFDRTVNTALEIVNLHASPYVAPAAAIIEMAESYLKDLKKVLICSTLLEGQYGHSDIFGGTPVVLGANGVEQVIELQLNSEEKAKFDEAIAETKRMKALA

[4] = inhibition of 3D7 malaria parasite growth – strain 3D7 (AID 2306);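 further: 0% = DMSO wells and 100% = chloroquine plus artemisinin control wells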; settings: P. falciparum 3D7 erythrocytic growth, LDH absorbance, 72 h; at 2 µM; hits give high values
[5] = target: Calcium-dependent protein kinase 1 (Plasmodium falciparum (isolate 3D7)) (UniProt P62344); experiment: PfCDPK1 kinase inhibitors, biochemical, TCAMS library (AID 1159585; cut-off not given, nearly all actives have IC50 up to about 0.98 µM;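 further: inhibitors leave more ATP so luminescence rises with inhibition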); settings: recombinant PfCDPK1, Kinase-Glo ATP depletion luminescence
Sequence of Calcium-dependent protein kinase 1 (Plasmodium falciparum (isolate 3D7)) (P62344 whole entry, looked up): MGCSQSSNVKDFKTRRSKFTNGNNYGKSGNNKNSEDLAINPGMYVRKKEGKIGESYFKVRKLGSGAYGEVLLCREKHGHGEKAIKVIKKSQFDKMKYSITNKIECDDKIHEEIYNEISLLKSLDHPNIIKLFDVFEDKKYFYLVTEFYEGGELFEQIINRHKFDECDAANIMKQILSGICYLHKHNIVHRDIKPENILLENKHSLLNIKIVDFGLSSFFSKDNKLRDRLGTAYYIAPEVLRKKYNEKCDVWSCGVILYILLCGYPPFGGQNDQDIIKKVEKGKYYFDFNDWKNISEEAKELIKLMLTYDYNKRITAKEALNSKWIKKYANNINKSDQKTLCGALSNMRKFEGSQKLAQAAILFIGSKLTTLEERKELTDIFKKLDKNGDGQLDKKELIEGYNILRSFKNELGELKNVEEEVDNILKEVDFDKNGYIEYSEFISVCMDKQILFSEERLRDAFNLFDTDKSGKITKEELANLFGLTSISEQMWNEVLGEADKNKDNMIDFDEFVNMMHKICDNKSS

[6] = target: Plasmodium falciparum protein kinase 6 (PK6, PF3D7_1337100) (UniProt Q8IDW1); experiment: PfPK6 kinase inhibitors, biochemical, TCAMS library (AID 1159586); settings: recombinant PfPK6, Kinase-Glo ATP depletion luminescence
Sequence of Plasmodium falciparum protein kinase 6 (PK6, PF3D7_1337100) (Q8IDW1 1-305): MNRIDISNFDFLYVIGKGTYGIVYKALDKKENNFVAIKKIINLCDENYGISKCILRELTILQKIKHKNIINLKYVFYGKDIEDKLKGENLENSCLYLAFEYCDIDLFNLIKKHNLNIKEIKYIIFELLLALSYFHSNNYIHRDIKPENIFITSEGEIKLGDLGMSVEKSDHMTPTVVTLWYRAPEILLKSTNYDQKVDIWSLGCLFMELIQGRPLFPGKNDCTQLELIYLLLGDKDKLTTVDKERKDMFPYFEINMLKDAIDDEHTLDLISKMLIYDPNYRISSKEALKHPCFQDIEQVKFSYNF

[7] = target: Protein kinase 7 (PK7), Plasmodium falciparum 3D7 (PF3D7_0213400) (UniProt Q7YTF7); experiment: inhibition of Plasmodium PK7 catalytic activity – biochemical, TCAMS antimalarial set, Kinase-Glo luminescence (AID 1159587); settings: recombinant PfPK7, Kinase-Glo ATP depletion luminescence
Sequence of Protein kinase 7 (PK7), Plasmodium falciparum 3D7 (PF3D7_0213400) (Q7YTF7 1-343): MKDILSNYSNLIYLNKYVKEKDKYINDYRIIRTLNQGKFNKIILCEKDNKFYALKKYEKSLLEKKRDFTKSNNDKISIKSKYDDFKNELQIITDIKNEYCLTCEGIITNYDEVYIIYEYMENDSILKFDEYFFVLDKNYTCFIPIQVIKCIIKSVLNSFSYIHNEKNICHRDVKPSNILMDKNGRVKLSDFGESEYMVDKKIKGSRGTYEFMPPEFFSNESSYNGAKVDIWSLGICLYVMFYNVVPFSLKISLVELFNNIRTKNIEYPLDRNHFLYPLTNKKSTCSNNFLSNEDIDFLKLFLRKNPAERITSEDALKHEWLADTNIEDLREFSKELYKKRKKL

[8] = target: Calcium-dependent protein kinase 4 (Plasmodium falciparum (isolate 3D7)) (UniProt Q8IBS5); experiment: PfCDPK4 kinase inhibitors, biochemical, TCAMS library (AID 1159588; cut-off not given, nearly all actives have IC50 up to about 0.91 µM); settings: recombinant PfCDPK4, Kinase-Glo ATP depletion luminescence
Sequence of Calcium-dependent protein kinase 4 (Plasmodium falciparum (isolate 3D7)) (Q8IBS5 whole entry, looked up): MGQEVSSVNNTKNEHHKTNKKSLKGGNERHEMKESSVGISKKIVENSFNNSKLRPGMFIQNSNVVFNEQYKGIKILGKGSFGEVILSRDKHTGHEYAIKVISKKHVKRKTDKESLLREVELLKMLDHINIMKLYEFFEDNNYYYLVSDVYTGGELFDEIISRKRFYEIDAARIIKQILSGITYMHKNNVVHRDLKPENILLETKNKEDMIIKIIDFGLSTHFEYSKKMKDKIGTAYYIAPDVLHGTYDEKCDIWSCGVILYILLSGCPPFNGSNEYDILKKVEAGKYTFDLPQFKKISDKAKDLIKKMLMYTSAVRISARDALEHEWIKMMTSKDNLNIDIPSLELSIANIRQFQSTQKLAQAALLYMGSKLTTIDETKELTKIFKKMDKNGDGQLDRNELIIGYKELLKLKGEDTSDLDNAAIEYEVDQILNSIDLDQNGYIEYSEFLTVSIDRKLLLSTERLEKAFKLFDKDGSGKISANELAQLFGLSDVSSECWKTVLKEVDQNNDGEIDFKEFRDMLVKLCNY

Row | Structure (SMILES) | growth inhibition [1] | inhibition [2] | inhibition [3] [%] | growth inhibition [4] | outcome [5] | outcome [6] | outcome [7] | outcome [8]
1 | CCCC(C)Nc1nc(C)cc(N[C@@H](CC(C)C)C(=O)Nc2ccc(OC)cc2)n1 (stereo partly drawn) | 68% (active) | 18% | -1 | 98% (active) | inactive | inactive | inactive | inactive
2 | COc1ccc(NC(=O)NC2CCN(c3ccnc4cc(Cl)ccc34)CC2)cc1 | 64% (active) | 5% | -10 | 83% (active) | inactive | inactive | inactive | inactive
3 | Oc1cccc(-c2nc3ccc(C4=N[C@@H]5CCCC[C@H]5N4)cc3[nH]2)c1 | 99% (active) | 3% | 2 | 94% (active) | inactive | inactive | inactive | inactive
4 | COc1cc2c(cc1C=CC(=O)N1CCN(Cc3nc4sc(C)c(C)c4c(=O)[nH]3)CC1)OC(C)C2 (stereo not drawn) | 87% (active) | -1% | -9 | 82% (active) | inactive | inactive | inactive | inactive
5 | O=C(NC1CCCCN(Cc2ccccc2O)C1)c1cc(F)cc(F)c1 (stereo not drawn) | 52% (active) | 7% | 0 | 89% (active) | inactive | inactive | inactive | inactive
6 | CNC(=O)c1cc(F)c(F)cc1Nc1nc(Nc2cccc(CS(C)(=O)=O)c2)ncc1Cl | 90% (active) | 52% (active) | 3 | 91% (active) | inactive | inactive | inactive | inactive
7 | COc1cc2ncnc(Nc3ccc4nc(Cc5ccccc5)[nH]c4c3)c2cc1OC | 28% | -9% | 0 | 87% (active) | inactive | inactive | inactive | inactive
8 | CCOC(=O)C1=C(C)N=c2sc(=Cc3cc(Cl)ccc3O)c(=O)n2C1c1cc(OC)c(OC)cc1Br (stereo not drawn) | 76% (active) | 6% | -2 | 97% (active) | inactive | inactive | inactive | inactive
9 | COc1ccc(NC(=O)/C=C/c2ccc(Cl)c(C(F)(F)F)c2)cc1OCCN(C(C)C)C(C)C | 28% | 18% | -1 | 95% (active) | inactive | inactive | inactive | inactive
10 | O=C(NC1CCN(Cc2ccccc2O)C1)c1cccc(C(F)(F)F)c1 (stereo not drawn) | 62% (active) | -4% | 4 | 98% (active) | inactive | inactive | inactive | inactive
11 | CCC/C=C/c1c(CNCCCNc2cc(=O)c3ccccc3[nH]2)sc(CC)c1Br | 71% (active) | 8% | -1 | 88% (active) | inactive | inactive | inactive | inactive
12 | CCc1ccc(CN(Cc2ccc(C)cc2)Cc2ccc(NC(C)=O)cc2)cc1 | 79% (active) | 6% | -1 | 89% (active) | inactive | inactive | inactive | inactive
13 | CCc1nc2nc(C)cc(Nc3ccc(F)c(Cl)c3)n2n1 | 77% (active) | 2% | -3 | 90% (active) | inactive | inactive | inactive | inactive
14 | O=C(Nc1ccccc1)N(Cc1ccccc1-c1cccc(CNC2CCCC2)c1)C1CCN(Cc2ccccc2)CC1 | 84% (active) | 36% | 3 | 100% (active) | inactive | inactive | inactive | inactive
15 | Cc1cccc2[nH]c(-c3ccc(-c4cccc(NC(=O)Nc5cccc(C#N)c5)c4)cc3)nc12 | 86% (active) | 25% | 7 | 102% (active) | inactive | inactive | inactive | inactive
16 | OC1CCCN(Cc2ccc(-c3ccc(-c4nc5ccc(F)cc5[nH]4)cc3)cc2)C1 (stereo not drawn) | 79% (active) | 55% (active) | 2 | 100% (active) | inactive | inactive | inactive | inactive
17 | Cc1cccc(Cl)c1S(=O)(=O)N1CCCCC(c2ccc(C(F)(F)F)cc2)=N1 | 100% (active) | 5% | 1 | 100% (active) | inactive | inactive | inactive | inactive
18 | CCCN1CCC(c2c[nH]c3ccc(NC(=O)Nc4cccc(Cl)c4Cl)cc23)CC1 | 17% | 30% | 2 | 100% (active) | inactive | inactive | inactive | inactive
19 | Cc1cccc2[nH]c(-c3ccc(-c4cccc(CN5CCC(CO)CC5)c4)s3)nc12 | 61% (active) | 20% | -8 | 99% (active) | inactive | inactive | inactive | inactive
20 | O=C(NCc1ccco1)c1ccc(CN2CCN(C(c3ccccc3)c3ccccc3)CC2)cc1 | 92% (active) | 6% | -1 | 96% (active) | inactive | inactive | inactive | inactive
21 | Cc1cccc2[nH]c(-c3ccc(-c4cccc(CNC(C)C)c4)s3)nc12 | 97% (active) | 12% | 2 | 100% (active) | inactive | inactive | inactive | inactive

Row | Structure (SMILES) | growth inhibition [1] | inhibition [2] | inhibition [3] [%] | growth inhibition [4] | outcome [5] | outcome [6] | outcome [7] | outcome [8]
22 | Clc1ccc(CNc2ccnc(NCc3cccnc3N3CCCC3)n2)c(Cl)c1 | 53% (active) | 37% | -5 | 85% (active) | inactive | inactive | inactive | inactive
23 | CO/C(=C\C=C\c1cc2cc(Cl)c(Cl)cc2[nH]1)C(=O)NCCCNCCN(C)c1ccccc1 | 55% (active) | 33% | 2 | 100% (active) | inactive | inactive | inactive | inactive
24 | Fc1ccc2nc(-c3ccc(-c4ccc(CN5CCN(c6cnccn6)CC5)cc4)s3)[nH]c2c1 | 98% (active) | 45% | 5 | 99% (active) | inactive | inactive | inactive | inactive
25 | COC(=O)c1ccc(NC(=O)c2ccc(CCN3CCC(c4nc(COCC(F)(F)F)c(-c5ccc(F)cc5)o4)CC3)cc2)cc1 | 37% | 22% | -5 | 89% (active) | inactive | inactive | inactive | inactive
26 | Cc1cc(N[C@@H](CC(C)C)C(=O)Nc2ccccc2)nc(NCc2ccccc2C)n1 | 81% (active) | 21% | 4 | 101% (active) | inactive | inactive | inactive | inactive
27 | CCCNCc1ccc(-c2ccc(CN(CCOC)C(=O)CCCOCc3ccccc3)cc2)nc1 | 13% | -2% | 2 | 93% (active) | inactive | inactive | inactive | inactive
28 | O=C(NC1CCCCN(Cc2ccccc2O)C1)c1cccc(Cl)c1 (stereo not drawn) | 30% | 15% | -4 | 86% (active) | inactive | inactive | inactive | inactive
29 | O=C(/C=C/c1ccc(-c2nc3ccc(Cl)cc3[nH]2)cc1)NCc1cccc(F)c1 | 68% (active) | 1% | 2 | 99% (active) | inactive | inactive | inactive | inactive
30 | CC(=O)Nc1ccc(C(=O)Nc2cccc(-c3ccc(-c4nc5ccc(C(F)(F)F)cc5[nH]4)cc3)c2)cn1 | 100% (active) | 46% | -3 | 101% (active) | inactive | inactive | inactive | inactive
31 | O=C(Nc1ccc([N+](=O)[O-])cc1Br)c1cc2ccccc2nc1Cl | 68% (active) | -4% | 2 | 97% (active) | inactive | inactive | inactive | inactive
32 | CSc1cccc(NC(=O)Nc2ccc(I)c(OCCN(C)C)c2)c1 | 19% | 14% | -1 | 97% (active) | inactive | inactive | inactive | inactive
33 | COc1ccc2nccc(NCC3(O)CCC(NCc4ccc5c(n4)NC(=O)CS5)CC3)c2n1 (stereo not drawn) | 23% | 16% | 3 | 100% (active) | inactive | inactive | inactive | inactive
34 | CC1CCCCN1S(=O)(=O)c1ccc(NC(=O)c2cc(-c3ccccc3O)n[nH]2)cc1 (stereo not drawn) | 96% (active) | 26% | -1 | 90% (active) | inactive | inactive | inactive | inactive
35 | CC(C)CCCC(C)(C)NC[C@@H](O)[C@H](Cc1ccccc1)NC(=O)c1cccc(CCC2CC2)c1 | 52% (active) | 100% (active) | 0 | 98% (active) | inactive | inactive | inactive | inactive
36 | COc1ccc(Cl)cc1N1CCN(CCCNC(=O)c2ccc(-c3nc4cc(Cl)c(F)cc4[nH]3)cc2)CC1 | 98% (active) | 3% | 6 | 101% (active) | inactive | inactive | inactive | inactive
37 | CS(=O)(=O)CCNCc1cccc(-c2cc3nccc(Nc4ccc(Oc5ccccc5)cc4)c3cc2Cl)c1 | 82% (active) | 2% | -3 | 100% (active) | inactive | inactive | inactive | inactive
38 | Oc1ccc(-c2nc3c(N4CCN(Cc5ccccc5)CC4)cccc3n2C2CCNCC2)cc1 | 7% | -1% | 0 | 85% (active) | inactive | inactive | inactive | inactive
39 | c1cnc2ccc(NCc3ccc(-c4ccc(CNC5CCCC5)cc4)cc3)cc2c1 | 21% | 27% | -2 | 97% (active) | inactive | inactive | inactive | inactive
40 | COc1cccc(NC(=O)NC2CCN(c3ccnc(Nc4ccc(F)cc4)n3)C2)c1 (stereo not drawn) | 71% (active) | 9% | -2 | 100% (active) | inactive | inactive | inactive | inactive
41 | CCOc1cc(C)ccc1C1CCN(CCN2CCC(CNC(=O)c3ccc(-c4ccc(C(F)(F)F)cc4)cc3)CC2)CC1 | 89% (active) | 53% (active) | -2 | 98% (active) | inactive | inactive | inactive | inactive
